About 2,000 (36%) of roughly 5,500 compounds were called active. About 18% were inconclusive and are not listed. Cut-off read from the data, not from the text of the source: active = normalized growth mostly below about 0.91 (no sharp cut-off); inconclusive = no clear call, values can overlap the other calls; inactive = mostly above about 0.92. The list shows a part of the results.
Test: chemical genetic growth profiling, strain panel (AID 1159580);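 note: tested at 20 µM; growth read once vehicle control cultures reached saturation at 30 °C; 1 = growth at the plate median or of vehicle wells; lower values mean less growth of the strain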
Conditions: S. cerevisiae deletion strains, growth OD

Measured: normalized growth

COc1cc(-c2coc3cc(O)c(OC)c(O)c3c2=O)cc(O)c1OC
inactive: locus YHR030C, strain SLT2, hits give low values 1.02 | locus YHR079C, strain IRE1, hits give low values 1.03 | locus YJL095W, strain BCK1, hits give low values 1.02 | locus YJR066W, strain TOR1, hits give low values 0.969 | locus YLR113W, strain HOG1, hits give low values 1.02 | locus YNL183C, strain NPR1, hits give low values 1 | locus YOR231W, strain MKK1, hits give low values 1.03 | locus YPL256C, strain CLN2, hits give low values 1.07
